The record followed here is PubChem BioAssay.

The nature of assay [1]: Wnt pathway potentiators raising nuclear beta-catenin – imaging, WNT3A-conditioned medium, mouse C2C12, NPC library, primary screen (AID 1117326; in the data active = nuclear beta-catenin stimulation mostly above about 4.2%, no sharp cut-off; inactive = mostly below about 10%; note: reference of the scale not given here). The conditions noted are these: stronger effect = higher value.
Assay [2] is described as follows: stimulators of insulin release from INS-1E, primary screen, cell-based, 5 mM glucose, NPC library (AID 1117329;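 active = compound raises insulin release from rat beta cells at 5 mM glucose, no numeric limit stated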; note: reference of the scale not given here). The conditions noted are these: rat INS-1E insulin secretion, at 10 µM, stronger effect = higher value.
Assay [3] is described as follows: growth inhibition of GSK3B-pretreated HCT116 cells – cell-based, CellTiter-Glo, 0.2 to 20 µM (AID 1117336). The conditions noted are these: HCT116 viability after GSK3B inhibitor, at 20 µM, stronger effect = higher value.
Assay [4] can be described thus: inhibition of endothelial tube formation, primary screen, imaging, VEGF stimulated, CD31 staining, tube area, NPC library (AID 1117340;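 active = compound that reduces growth-factor-driven endothelial tube area in a mixed cell culture, no cutoff stated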). The note with it: VEGF-stimulated ADSC/ECFC co-culture, at 10 µM, stronger effect = higher value.
Assay [5] in a line: GLP1 release stimulators, primary, NCI-H716, NPC library (AID 1117341;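 active = compound raises GLP1 secretion from the human gut endocrine cells, with no numeric limit stated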; note: reference of the scale not given here). The conditions noted are these: NCI-H716 cells, at 10 µM, stronger effect = higher value.
Assay [6] in a line: HCT116 colon cancer cell growth inhibition, primary screen, CellTiter-Glo luminescence, NPC library (AID 1117342;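 active = compounds that lower survival of HCT116 colon cancer cells in the luminescence readout, no numeric limit stated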). The note with it: at 20 µM (top of the series).
Assay [7] is described as follows: reduced SW480 viability measured with CellTiter-Glo, NPC library, primary (AID 1117343;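 active = compounds that lower viability of the colon cancer cells in the luminescence readout, with no numeric limit stated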). The conditions noted are these: CellTiter-Glo luminescence; at 20 µM (top of the series).
Assay [8] is described as follows: NPC library primary testing for decreased DLD-1 cell viability via CellTiter-Glo (AID 1117346;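 active = compounds that lower survival of DLD-1 colon cancer cells in the luminescence readout, no cutoff given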). The conditions noted are these: DLD-1 viability, CellTiter-Glo luminescence; at 20 µM (top of the series).

Activity calls are given as the source filed them.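 Rule for the calls, unless noted: active = compounds lowering colon cancer cell viability after pretreatment blocking the GSK3B kinase; inactive = the rest.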

As to `CC(C)CCOC(=O)c1ccc(N(C)C)cc1`, the nuclear beta-catenin stimulation is 0% (inactive) in assay [1] (at 10 µM) and 0.7% in assay [1] (stimulation, at 2 µM). Also, the insulin secretion stimulation in assay [2] was 0.4% (inactive). The viability decrease in assay [3] is -16.7% (inactive). In addition, in assay [4], the tube area decrease was -11.5% (inactive). Besides, the GLP1 secretion stimulation in assay [5] is 1.7% (inactive). Further, the inhibition of viability in assay [6] is 19.9% (inactive). Also, the viability decrease (inhibition) in assay [7] was -6.9% (inactive); in assay [8] it was 10.3% (inactive).

`C[C@@H](O)[C@H]1C(=O)N2C(C(=O)O)=C(S[C@@H]3CN[C@H](CNS(N)(=O)=O)C3)[C@H](C)[C@H]12`: the nuclear beta-catenin stimulation in assay [1] (at 10 µM) was 2.9% (inactive); in assay [1] (stimulation, at 2 µM), 3%. In addition, the insulin secretion stimulation in assay [2] was -0.6% (inactive). Besides, in assay [3], the viability decrease was 14% (inactive). In addition, the tube area decrease in assay [4] was -14% (inactive). For the same molecule, the GLP1 secretion stimulation in assay [5] is 0.3% (inactive). For the same molecule, the inhibition of viability in assay [6] is 25.7% (inactive). The viability decrease (inhibition) is 3.1% (inactive) in assay [7] and -20.9% (inactive) in assay [8].

Turning to `CC1CC(=O)NN=C1c1ccc(NCC(C)(C)NCC(O)COc2cc(Cl)ccc2C#N)cc1` (centres undefined), the nuclear beta-catenin stimulation in assay [1] (at 10 µM) was -1.8% (inactive); in assay [1] (stimulation, at 2 µM), 1.1%. The insulin secretion stimulation in assay [2] was 31.3% (active). In addition, in assay [3], the viability decrease is -8% (inactive). In assay [4], the tube area decrease is 11.2% (inactive). In addition, in assay [5], the GLP1 secretion stimulation is 1% (inactive). Moreover, the inhibition of viability in assay [6] was 23.2% (inactive). The viability decrease (inhibition) in assay [7] is 5.4% (inactive); in assay [8] it was 15.4% (inactive).

For `CCCCCCCCCCC(CO)CCCCCCCC` (centres undefined), the nuclear beta-catenin stimulation is -0.6% (inactive) in assay [1] (at 10 µM) and -0.4% in assay [1] (stimulation, at 2 µM). In assay [2], the insulin secretion stimulation was -0.5% (inactive). In addition, in assay [3], the viability decrease is 11.5% (inactive). Moreover, the tube area decrease in assay [4] was -3.9% (inactive). Moreover, the GLP1 secretion stimulation in assay [5] is -4% (inactive). For the same molecule, the inhibition of viability in assay [6] is 5.07% (inactive). Besides, the viability decrease (inhibition) in assay [7] is 14.5% (inactive); in assay [8], -17.6% (inactive).

Take `C=Cc1ccccc1`: the nuclear beta-catenin stimulation in assay [1] (at 10 µM) is -2.1% (inactive); in assay [1] (stimulation, at 2 µM), -0.8%. The insulin secretion stimulation in assay [2] was 3.5% (inactive). Also, the viability decrease in assay [3] was -5% (inactive). Besides, the tube area decrease in assay [4] was -9.4% (inactive). In addition, in assay [5], the GLP1 secretion stimulation was -1.4% (inactive). In addition, the inhibition of viability in assay [6] was 6.9% (inactive). The viability decrease (inhibition) in assay [7] is 0.4% (inactive); in assay [8], 1.7% (inactive).

As for `O=C(O)c1cc(=O)c2c3nc4ccccc4oc-3cc(=O)c2[nH]1`, the nuclear beta-catenin stimulation in assay [1] (at 10 µM) is -0.4% (inactive); in assay [1] (stimulation, at 2 µM) it was -0.7%. Besides, the insulin secretion stimulation in assay [2] is -0.1% (inactive). For the same molecule, the viability decrease in assay [3] was 10.4% (inactive). In addition, the tube area decrease in assay [4] was 16.6% (inactive). Also, in assay [5], the GLP1 secretion stimulation was -7.4% (inactive). The inhibition of viability in assay [6] is -31.1% (inactive). The viability decrease (inhibition) in assay [7] is 17.8% (inactive); in assay [8], -15.6% (inactive).

As for `CCC(=O)Oc1ccc2c(c1)CC[C@@H]1[C@@H]2CC[C@@]2(C)[C@H]1C[C@@H](OC(=O)CC)[C@@H]2OC(=O)CC`, the nuclear beta-catenin stimulation is 1.7% (inactive) in assay [1] (at 10 µM) and 1.2% in assay [1] (stimulation, at 2 µM). In addition, the insulin secretion stimulation in assay [2] was 2.5% (inactive). In addition, the viability decrease in assay [3] is -51.4% (inactive). Besides, in assay [4], the tube area decrease is 28.9% (inactive). Moreover, the GLP1 secretion stimulation in assay [5] was -6.9% (inactive). For the same molecule, the inhibition of viability in assay [6] was 31.7% (inactive). Further, the viability decrease (inhibition) in assay [7] was 67.4% (active); in assay [8], -2.6% (inactive).

Turning to `CCCC(O)C(CC)CO` (centres undefined), the nuclear beta-catenin stimulation in assay [1] (at 10 µM) was -0.6% (inactive); in assay [1] (stimulation, at 2 µM), 1.4%. In assay [2], the insulin secretion stimulation was -1.8% (inactive). Further, the viability decrease in assay [3] is -18.3% (inactive). Moreover, in assay [4], the tube area decrease was 16.6% (inactive). For the same molecule, in assay [5], the GLP1 secretion stimulation was -0.4% (inactive). In addition, the inhibition of viability in assay [6] is 3.33% (inactive). The viability decrease (inhibition) in assay [7] was 2.8% (inactive); in assay [8] it was 2.4% (inactive).

For the molecule `CCCC(=O)O[C@]1(C(=O)COC(=O)CC)CC[C@H]2[C@@H]3CCC4=CC(=O)CC[C@]4(C)[C@H]3[C@@H](O)C[C@@]21C`, the nuclear beta-catenin stimulation was -0.4% (inactive) in assay [1] (at 10 µM) and -2.3% in assay [1] (stimulation, at 2 µM). In assay [2], the insulin secretion stimulation was 0.8% (inactive). For the same molecule, the viability decrease in assay [3] was -8.8% (inactive). Also, in assay [4], the tube area decrease is -9% (inactive). Moreover, the GLP1 secretion stimulation in assay [5] is 1.9% (inactive). Besides, the inhibition of viability in assay [6] is 6.6% (inactive). For the same molecule, the viability decrease (inhibition) in assay [7] was -5.5% (inactive); in assay [8], -2% (inactive).

For `CCCc1ccc(C(=O)O)cc1`, the nuclear beta-catenin stimulation in assay [1] (at 10 µM) is -2% (inactive); in assay [1] (stimulation, at 2 µM), 2.4%. Besides, in assay [2], the insulin secretion stimulation is 0.6% (inactive). Besides, the viability decrease in assay [3] was -19.9% (inactive). In assay [4], the tube area decrease was 0.8% (inactive). Moreover, in assay [5], the GLP1 secretion stimulation was 1.1% (inactive). The inhibition of viability in assay [6] was 7.9% (inactive). Further, the figures for the viability decrease (inhibition) in assay [7] and in assay [8] were 12.9% (inactive) and 11.8% (inactive), respectively.

For the molecule `CCc1cccc2c(CCO)c[nH]c12`, the nuclear beta-catenin stimulation in assay [1] (at 10 µM) is 1.1% (inactive); in assay [1] (stimulation, at 2 µM), 0.4%. Moreover, in assay [2], the insulin secretion stimulation was 0.7% (inactive). Moreover, in assay [3], the viability decrease is 12.2% (inactive). Also, in assay [4], the tube area decrease was -19.3% (inactive). Besides, the GLP1 secretion stimulation in assay [5] was 0.1% (inactive). Besides, the inhibition of viability in assay [6] was -1.1% (inactive). The viability decrease (inhibition) is -18% (inactive) in assay [7] and -6.5% (inactive) in assay [8].

With `CCCCCCCCCCCCCCCCCCO`, the nuclear beta-catenin stimulation was 0.4% (inactive) in assay [1] (at 10 µM) and -0.4% in assay [1] (stimulation, at 2 µM). Further, in assay [2], the insulin secretion stimulation was -1.7% (inactive). Further, the viability decrease in assay [3] was -15.2% (inactive). For the same molecule, the tube area decrease in assay [4] is -3.6% (inactive). Further, the GLP1 secretion stimulation in assay [5] is 1.9% (inactive). The inhibition of viability in assay [6] is -11.1% (inactive). The viability decrease (inhibition) in assay [7] is 0.9% (inactive); in assay [8] it was -5.65% (inactive).

As to `COC(=O)[C@H]1[C@H]2C[C@@H]3c4[nH]c5cc(OC)ccc5c4CCN3C[C@H]2C[C@@H](OC(=O)/C=C/c2ccc(O)c(OC)c2)[C@@H]1OC`, the nuclear beta-catenin stimulation in assay [1] (at 10 µM) was 74.6% (active); in assay [1] (stimulation, at 2 µM), 3.6%. Further, in assay [2], the insulin secretion stimulation is 0.4% (inactive). Further, the viability decrease in assay [3] was 91.8% (active). The tube area decrease in assay [4] is 21% (inactive). Also, the GLP1 secretion stimulation in assay [5] was 0.1% (inactive). The inhibition of viability in assay [6] is 85% (active). The viability decrease (inhibition) is 142% (active) in assay [7] and 102% (active) in assay [8].

For `CCC(Cc1c(I)cc(I)c(O)c1I)C(=O)O` (centres undefined), the nuclear beta-catenin stimulation was 0.6% (inactive) in assay [1] (at 10 µM) and 0.3% in assay [1] (stimulation, at 2 µM). In addition, the insulin secretion stimulation in assay [2] was -0.2% (inactive). In addition, the viability decrease in assay [3] is 7.1% (inactive). The tube area decrease in assay [4] was -23.3% (inactive). The GLP1 secretion stimulation in assay [5] is -3.4% (inactive). Also, in assay [6], the inhibition of viability is -22.9% (inactive). The viability decrease (inhibition) is 11.5% (inactive) in assay [7] and 1.1% (inactive) in assay [8].

Regarding `N#CC1(c2ccc(F)cc2)CCC(=O)CC1`, the nuclear beta-catenin stimulation is -0.7% (inactive) in assay [1] (at 10 µM) and -2.1% in assay [1] (stimulation, at 2 µM). Moreover, in assay [2], the insulin secretion stimulation was 2.2% (inactive). The viability decrease in assay [3] is 5.9% (inactive). Further, in assay [4], the tube area decrease is 0.9% (inactive). For the same molecule, the GLP1 secretion stimulation in assay [5] is 1.7% (inactive). In addition, the inhibition of viability in assay [6] was 8.6% (inactive). Moreover, the viability decrease (inhibition) in assay [7] is 3.1% (inactive); in assay [8], -1.9% (inactive).

For the molecule `CCCCCC(N)=O`, the nuclear beta-catenin stimulation in assay [1] (at 10 µM) was 1.3% (inactive); in assay [1] (stimulation, at 2 µM), 2.1%. The insulin secretion stimulation in assay [2] was -1.1% (inactive). In addition, the viability decrease in assay [3] was -27.2% (inactive). Also, the tube area decrease in assay [4] was 8.8% (inactive). The GLP1 secretion stimulation in assay [5] is 0.3% (inactive). In assay [6], the inhibition of viability was 2.8% (inactive). Besides, the values for the viability decrease (inhibition) in assay [7] and in assay [8] were 44.1% (inactive) and -11.8% (inactive), respectively.
